# Compound activity: PubChem BioAssay, National Center for Advancing Translational Sciences (NCATS)
# Compounds with a hit are over-represented: about 15% of the library has one in this group of screens.
# TDP1 cell CPT: growth inhibition of DT40 Tdp1-/-;hTDP1 cells with camptothecin (screen for TDP1 inhibitors) | 420,000 compounds, 12% hits | Potency, µM (highest dose often 46.2 µM), inactives show top-dose activity change, negative = growth inhibition, hits mostly inhibitors | chicken DT40 Tdp1-/-;hTDP1 cells + 20 nM CPT, ATP luminescence, 48 h; further: nearly all actives have a fitted effect of over 55% in size
#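 Cell growth measured by CellTiter-Glo luminescence after a minimum 48 h, 37 C compound exposure with 20 nM CPT in Tdp1-knockout DT40 cells stably expressing hTDP1, seeded 400/well; qHTS titration format.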
# ELG1 DNA repair: blocks ELG1-dependent DNA repair in HEK293T cells. HEK293T ELG1-luciferase reporter, luminescence, 16 h; DNA damage induced by 5-fluorouridine. Potency, µM (doses to about 46.1 µM), for inactives: at the highest dose activity change, negative = inhibition, actives largely listed as inhibitors. 330,000 compounds, 2.3% hits. AID 504467; further: nearly all actives have a fitted effect of over 55% in size
#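 HEK293T cells expressing luciferase-tagged ELG1 (2,000/well) received 5-Fluorouridine plus compound or DMSO for 16 hr at 37 °C. Luciferase was read by ONE-Glo luminescence after 30 min at room temperature.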
# Gal4-VP16 FLuc: Gal4-VP16 reporter inhibition counter-screen; Drosophila S2 Gal4-VP16 UAS-luciferase, luminescence, 20 h; Potency, µM (doses to about 53.6 µM), for the others: at the top dose activity, negative = inhibition, most hits filed as inhibitors; 310,000 compounds, 3.5% hits; AID 2546;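 further: Gal4-VP16 expression switched on by copper sulfate through the metallothionein promoter; nearly all actives have a fitted effect of over 50% in size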
# ALOX12 inh: inhibitors of human 12S-lipoxygenase ALOX12; 580,000 compounds, 1.1% hits; AID 1671190; purified 12hLO, xylenol orange hydroperoxide absorbance; Potency, µM (top dose mostly 108 µM), inactives show at the highest dose activity change, negative = inhibition, usual class: inhibitors; P18054
# Target sequence (P18054 whole entry, looked up): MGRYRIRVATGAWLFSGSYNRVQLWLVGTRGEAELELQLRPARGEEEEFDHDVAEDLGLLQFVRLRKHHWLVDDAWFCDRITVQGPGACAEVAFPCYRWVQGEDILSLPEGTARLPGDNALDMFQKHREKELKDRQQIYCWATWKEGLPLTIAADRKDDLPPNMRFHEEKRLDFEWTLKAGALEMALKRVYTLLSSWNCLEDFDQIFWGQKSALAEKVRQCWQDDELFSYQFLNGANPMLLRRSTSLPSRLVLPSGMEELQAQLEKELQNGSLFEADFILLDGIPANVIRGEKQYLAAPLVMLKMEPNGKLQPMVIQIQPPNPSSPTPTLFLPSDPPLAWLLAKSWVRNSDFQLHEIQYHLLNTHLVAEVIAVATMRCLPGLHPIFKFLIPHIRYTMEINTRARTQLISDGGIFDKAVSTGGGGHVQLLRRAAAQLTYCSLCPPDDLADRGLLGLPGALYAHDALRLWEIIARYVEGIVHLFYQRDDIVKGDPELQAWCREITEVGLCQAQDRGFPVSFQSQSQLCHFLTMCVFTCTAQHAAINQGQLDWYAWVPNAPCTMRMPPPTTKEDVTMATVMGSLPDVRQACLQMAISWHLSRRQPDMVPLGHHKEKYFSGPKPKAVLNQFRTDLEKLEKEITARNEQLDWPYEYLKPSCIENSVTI
#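 Purified human 12hLO at 150 nM in 25 mM Hepes, 0.01% Triton X-100, pH 7.0, preincubated 15 min at room temperature with compound. Reaction started with 40 uM arachidonic acid, 30 min at room temperature. Hydroperoxide measured by Fe-xylenol orange, 573/405 nm absorbance ratio.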
# RORgamma inh: inhibitors of mouse ROR gamma transcriptional activity; 310,000 compounds, 5.4% hits; P51450; Potency, µM (highest dose often 53.6 µM), without a hit: top-dose activity change, negative = inhibition, hits mostly inhibitors; Drosophila S2 Gal4-RORgamma UAS-luciferase reporter, 20 h; AID 2551; further: nearly all actives have a fitted effect of over 60% in size
#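 ROR gamma transcriptional activity was tracked as Gal4-UAS luciferase output in stably transfected Drosophila Schneider cells, with compound added 1 hr before 700 uM copper sulfate induction and a 20 hr ambient-temperature incubation.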
# TDP1 cell noCPT: qHTS for Inhibitors of human tyrosyl-DNA phosphodiesterase 1 (TDP1): qHTS in cells in absence of CPT | 420,000 compounds, 15% hits | DT40 Tdp1-/- hTDP1 cells, no CPT, ATP luminescence, 48 h | Potency, µM (series often up to 46.2 µM), inactives show at the top dose activity change, negative = growth inhibition, usual class: inhibitors | AID 686978, 2013; further: nearly all actives have a fitted effect of over 55% in size
#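 No-CPT arm: Tdp1-/-;hTDP1 DT40 cells (400/well) plus compounds, incubated ≥48 hr at 37 °C. Readout CellTiter-Glo luminescence.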
# * = called active by the depositor; ? = inconclusive; · = no result given. The call rests on the fitted dose curve; in most records, active means well fitted curve in the direction sought with a large enough effect; inconclusive means small, poorly fitted or top-dose-only effect, or another doubt; inactive means no such curve, though single readings can be large; an effect the other way counts as inactive or inconclusive. On the % scale 0 is the no-effect control and ±100 the full control effect; potency means the concentration at half of the fitted maximal effect.
SMILES,TDP1 cell CPT,ELG1 DNA repair,Gal4-VP16 FLuc,ALOX12 inh,RORgamma inh,TDP1 cell noCPT
CCN(CC)S(=O)(=O)NC1CCN(c2ncccn2)CC1,·,·,·,0%,·,·
CNC(=O)c1sc2nc(-c3ccc(OC)cc3)cn2c1C,-10%,?,10%,-14%,4%,?
CC(C)C(=O)NCCNC(=O)C1(c2ccccc2)CCC1,·,·,·,9%,·,·
COc1ccc(Cn2ccc3nc(C)c(C(=O)Nc4ccc(OC)c(OC)c4)cc3c2=O)cc1,-3%,·,·,-3%,·,2%
Cc1ccc(C)c(N2CCN(C(=O)c3ccc(N4CCCC4=O)cc3)CC2)c1,?,?,-8%,·,-31%,16µM*
COc1ccc(-c2onc(C)c2-c2ccc(C(=O)OC(C)C)o2)c(O)c1,21µM*,23µM*,-30%,?,14%,16µM*
Cc1ccsc1/C=N/Nc1nc(Cl)c(Cl)cc1Cl,?,?,4%,4%,-34%,-11%
Cc1ccc(Nc2nc(N)nc(CCl)n2)cc1,16µM*,-23%,?,356%,?,?
CCOc1ccc(C(=O)Nc2cc(-c3nc4ccccc4[nH]3)ccc2Cl)cc1[N+](=O)[O-],?,?,-24%,-15%,-20%,23µM*
COc1ccc(NC(=S)N2CCCC2)cc1OC,4%,-6%,4%,-9%,0%,-12%
Cc1nc([C@@H]2CN(C(=O)CCc3c(C)noc3C)C[C@H]2C(N)=O)n[nH]1,·,·,·,32%,·,·
O=C(/C(=N/N=C/c1ccc(O)c(O)c1O)c1ccccc1)c1ccccc1,?,-18%,10µM*,14µM*,?,?
COc1ccc(C2=C(C)C(=O)N(Cc3ccc(C(=O)Nc4ccc(F)cc4C)cc3)S2(=O)=O)cc1,3.3µM*,·,·,-25%,·,3.7µM*
CCCNC(=O)C1(C)CCN(Cc2ccc(OCc3ccccc3)cc2)C1 (configuration not stated),23µM*,·,·,?,·,18µM*
C=CCNC(=S)N(C1CCCCC1)C1CCCCC1,?,2%,2%,1%,10µM*,23µM*
N#CCCCOC(=O)c1cc(-c2cccs2)nc2ccccc12,·,·,·,-1%,·,·
O=C(NC1CC1)c1cccc(NC(=O)c2cc(C3CC3)nc3ccccc23)c1,·,·,·,-2%,·,·
C=CCc1ccccc1OCC(O)CN1CCN(C(=O)OCC)CC1 (configuration not stated),-2%,-5%,?,3%,-2%,?
COc1cccc(CNC(=O)C2(C)CCCCC(=O)N2)c1OC (configuration not stated),·,·,·,19%,·,·
CC(C)N(C(=O)COc1ncnc2ccccc12)c1ccccc1,·,·,·,29%,·,·
Cc1ccc(S(=O)(=O)N(C)C[C@@H]2Oc3ccc(NS(=O)(=O)c4ccccc4)cc3CC(=O)N([C@@H](C)CO)C[C@H]2C)cc1,?,·,·,-16%,·,?
Cc1cc2oc(=O)cc(CN3CCN(C)CC3)c2cc1O,·,·,·,-29%,·,·
Cc1c(N=Nc2c(-c3ccc([N+](=O)[O-])cc3)[nH]n(C(N)=S)c2=O)cccc1[N+](=O)[O-],2.9µM*,2.1µM*,?,?,0.71µM*,2.9µM*
Cc1[nH]c2c(C(=O)NC3CCCC3)cccc2c1C,·,·,·,-4%,·,·
Cc1nn(-c2ccc3ccccc3c2)c(=O)c2ccccc12,?,?,2%,-2%,1%,16µM*
SMILES,TDP1 cell CPT,ELG1 DNA repair,Gal4-VP16 FLuc,ALOX12 inh,RORgamma inh,TDP1 cell noCPT
O=C(NC1C[C@H]2CC[C@@H](C1)N2C(=O)Cc1ccc(Cl)cc1)c1ccncc1 (some centres not stated),·,·,·,62%,·,·
Cc1cccc(N2CCN(C(=O)C3CCC(=O)N(C4CC4)C3)CC2)c1C (configuration not stated),16µM*,-1%,-2%,0%,3%,?
O=C(c1cc(-c2cccc(Cl)c2)nc2ccccc12)N1CCN(c2ccccn2)CC1,?,23µM*,?,0%,27%,?
Cc1ccc(-c2csc(=Nc3ccc(F)cc3)n2Cc2ccc3c(c2)OCO3)cc1C,18µM*,·,·,?,·,15µM*
Cc1ccc(CNC(=O)c2ccc(N3CCCC3)c(NC(=O)Nc3ccc(C)cc3)c2)cc1,15µM*,·,·,2%,·,23µM*
COc1ccc(CCNC(=O)c2cnc3sc(N4CCCC4)nn3c2=O)cc1OC,?,·,·,-21%,·,23µM*
COc1ccc2oc(C(=O)Nc3nc4ccccc4[nH]3)c(C)c2c1,21µM*,?,2.8µM*,-11%,?,10µM*
COc1c(C)cnc(CN2CCN(C(C(=O)O)c3c[nH]c4ccc(CO)cc34)CC2)c1C (configuration not stated),·,·,·,9%,·,·
CC(=O)Nc1ccc(N(C(=O)c2ccco2)C(C(=O)NC2CCCC2)c2ccc(N(C)C)cc2)cc1 (configuration not stated),-28%,5%,-1%,-3%,10µM*,-27%
O=C(NC(=S)Nc1cccc2[nH]ncc12)c1ccccc1,-2%,-3%,-7%,-6%,-9%,-16%
O=C(OCc1cn([C@H]2CN(C(=O)c3cccs3)[C@@H](c3ccc(Cl)cc3)C[C@@H]2O)nn1)c1ccccc1,23µM*,·,·,-22%,·,?
Cc1cccc(Nc2nc(N)nc(CSc3nccc(C)n3)n2)c1,-1%,9%,14%,0%,22%,-7%
CCCn1c(=O)c(C(=O)OCC)c(O)c2cc(Br)ccc21,-26%,-10%,-4%,0%,7%,-51%
CC(C)CNC(=O)CCSc1nc(-c2ccc3c(c2)OCO3)cc(C(F)(F)F)n1,·,·,·,-4%,·,·
Cn1cc(CN2CCc3c([nH]c4ccccc34)C2C(C)(C)C)cn1 (configuration not stated),-4%,-10%,-9%,-8%,15%,?
Cc1cccc(OCC(=O)NC(C)C(=O)N2CCN(c3ccccn3)CC2)c1 (configuration not stated),·,·,·,35%,·,·
Cc1c(Cc2ccccc2)c(=O)oc2c(CN(C)C)c(O)c(Cl)cc12,?,2%,-2%,-8%,-31%,16µM*
CN1CCN(c2ccc(NC(=O)c3ccc4ccccc4c3)cc2)CC1,?,?,?,?,11µM*,?
